According to PubChem BioAssay AID1159580 (chemical genetic matrix, 2015):
Out of some 5,500 compounds screened, about 2,000 (36%) were called active. About 18% were inconclusive and are not listed. Cut-off read from the data, not from the text of the source: active = normalized growth mostly below about 0.91 (no sharp cut-off); inconclusive = no clear call, values can overlap the other calls; inactive = mostly above about 0.92. This is one part of the list.

Test: chemical genetic growth profiling, strain panel (AID 1159580);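 note: tested at 20 µM; growth read once vehicle control cultures reached saturation at 30 °C; 1 = growth at the plate median or of vehicle wells; lower values mean less growth of the strain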
Conditions: S. cerevisiae deletion strains, growth OD

Measured: normalized growth

COc1ccc(-c2cc(=O)c3c(OC)c(OC)c(OC)c(OC)c3o2)cc1OC
inactive: locus YAL021C, strain ccr4, active compounds read low 1 | locus YAL026C, strain drs2, active compounds read low 1 | locus YAL030W, strain snc1, active compounds read low 0.999 | locus YBL061C, strain skt5, active compounds read low 1 | locus YBR009C, strain hhf1, active compounds read low 1.02 | locus YBR023C, strain chs3, active compounds read low 1.01 | locus YBR171W, strain sec66, active compounds read low 1 | locus YBR231C, strain swc5, active compounds read low 0.997 | locus YBR279W, strain paf1, active compounds read low 0.998 | locus YCL011C, strain gbp2, active compounds read low 0.988 | locus YCL016C, strain dcc1, active compounds read low 0.993 | locus YCL069W, strain vba3, active compounds read low 1.02 | locus YCR088W, strain abp1, active compounds read low 0.996 | locus YDL005C, strain med2, active compounds read low 1 | locus YDL040C, strain nat1, active compounds read low 0.999 | locus YDR001C, strain nth1, active compounds read low 0.991 | locus YDR069C, strain doa4, active compounds read low 1.01 | locus YDR137W, strain rgp1, active compounds read low 1.03 | locus YDR159W, strain sac3, active compounds read low 0.96 | locus YDR195W, strain ref2 0.952 | locus YDR297W, strain sur2, active compounds read low 0.986 | locus YDR334W, strain swr1, active compounds read low 1.01 | locus YDR335W, strain msn5, active compounds read low 1.02 | locus YDR392W, strain spt3, active compounds read low 1.01 | locus YEL003W, strain gim4, active compounds read low 1.01 | locus YEL037C, strain rad23, active compounds read low 0.997 | locus YEL061C, strain CIN8 (second series), active compounds read low 0.999 | locus YER015W, strain faa2, active compounds read low 0.992 | locus YER016W, strain bim1, active compounds read low 0.993 | locus YER111C, strain swi4, active compounds read low 1 | locus YER155C, strain BEM2 (second series), active compounds read low 0.996 | locus YFR010W, strain ubp6, active compounds read low 1.02 | locus YGL167C, strain pmr1, active compounds read low 1.01 | locus YGL173C, strain kem1, active compounds read low 1.01 | locus YGL227W, strain vid30, active compounds read low 0.985 | locus YGL240W, strain doc1, active compounds read low 0.994 | locus YGL253W, strain hxk2, active compounds read low 0.994 | locus YHR013C, strain ard1, active compounds read low 0.973 | locus YHR027C, strain rpn1, active compounds read low 1 | locus YHR030C, strain SLT2, active compounds read low 1.01 | locus YHR079C, strain IRE1, active compounds read low 1.01 | locus YHR142W, strain chs7, active compounds read low 1.01 | locus YJL092W, strain hpr5, active compounds read low 0.996 | locus YJL095W, strain BCK1 (second series), active compounds read low 0.992 | locus YJL095W, strain BCK1, active compounds read low 0.963 | locus YJL115W, strain asf1, active compounds read low 0.988 | locus YJL129C, strain trk1, active compounds read low 1.01 | locus YJL154C, strain vps35, active compounds read low 0.983 | locus YJL164C, strain tpk1, active compounds read low 1 | locus YJL166W, strain qcr8, active compounds read low 0.998 | locus YJR066W, strain TOR1, active compounds read low 0.976 | locus YKL160W, strain elf1, active compounds read low 0.997 | locus YKR026C, strain gcn3, active compounds read low 0.997 | locus YKR091W, strain srl3, active compounds read low 0.996 | locus YLL001W, strain dnm1, active compounds read low 0.996 | locus YLL026W, active compounds read low 0.991 | locus YLL041C, strain sdh2, active compounds read low 0.991 | locus YLR027C, strain aat2, active compounds read low 1 | locus YLR113W, strain HOG1, active compounds read low 0.941 | locus YLR221C, strain rsa3, active compounds read low 0.996 | locus YLR258W, strain gsy2, active compounds read low 1.01 | locus YLR262C, strain YPT6 (second series), active compounds read low 1.04 | locus YLR320W, strain mms22, active compounds read low 1 | locus YLR342W, strain FKS1, active compounds read low 0.998 | locus YLR357W, strain rsc2, active compounds read low 0.957 | locus YLR370C, strain arc18, active compounds read low 0.988 | locus YLR384C, strain iki3, active compounds read low 0.981 | locus YML120C, strain ndi1, active compounds read low 1.01 | locus YMR058W, strain fet3, active compounds read low 0.995 | locus YMR125W, strain sto1, active compounds read low 1 | locus YMR129W, active compounds read low 0.994 | locus YMR205C, strain PFK2, active compounds read low 1.02 | locus YMR231W, strain pep5, active compounds read low 1 | locus YNL071W, strain lat1, active compounds read low 0.998 | locus YNL183C, strain NPR1, active compounds read low 0.926 | locus YNL209W, strain ssb2, active compounds read low 1 | locus YNL248C, strain rpa49, active compounds read low 0.995 | locus YNL322C, strain KRE1 (second series), active compounds read low 0.994 | locus YNR049C, strain mso1, active compounds read low 1.01 | locus YOR001W, strain rrp6, active compounds read low 0.982 | locus YOR070C, strain gyp1, active compounds read low 0.988 | locus YOR080W, strain dia2, active compounds read low 0.989 | locus YOR083W, strain WHI5, active compounds read low 1 | locus YOR106W, strain vam3, active compounds read low 1.01 | locus YOR231W, strain MKK1, active compounds read low 1.02 | locus YOR265W, strain rbl2, active compounds read low 1.02 | locus YOR270C, strain vph1, active compounds read low 1.07 | locus YOR290C, strain snf2, active compounds read low 0.988 | locus YPL051W, strain arl3, active compounds read low 0.974 | locus YPL078C, strain atp4, active compounds read low 0.985 | locus YPL106C, strain sse1, active compounds read low 0.962 | locus YPL240C, strain hsp82, active compounds read low 1 | locus YPL256C, strain CLN2, active compounds read low 0.991
